# Gal4-VP16 FLuc – inhibits Gal4-VP16 luciferase reporter, ROR gamma counter-screen. Drosophila S2 Gal4-VP16 UAS-luciferase, luminescence, 20 h. Potency, µM (top dose mostly 53.6 µM), for the others: at the top dose activity, negative = inhibition, most hits filed as inhibitors. 3.5% of 310,000 active. AID 2546;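 also: Gal4-VP16 expression switched on by copper sulfate through the metallothionein promoter; potency is read from the fitted curve at half-maximal effect; nearly all actives have a fitted effect of over 50% in size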
# IL1B secr inh – inflammasome signaling inhibition, IL-1 beta readout | AID 743279 | activity change, % at 57.5 µM | 4.7% of 360,000 active | THP-1 LPS/ATP IL-1B secretion, AlphaLISA, 16 h; stronger effect = lower value; in the data active = activity change below about -50%; inconclusive = mostly about -30% to -49%
#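 THP-1 cells pretreated 1 hr with compounds (up to 57.5 uM final), then stimulated with LPS (250 ng/mL final) plus ATP (1.25 mM final); secreted IL-1B measured by AlphaLISA after 16 hr, decreased signal indicating inhibition.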
# TDP1 cell noCPT – qHTS for Inhibitors of human tyrosyl-DNA phosphodiesterase 1 (TDP1): qHTS in cells in absence of CPT | DT40 Tdp1-/- hTDP1 cells, no CPT, ATP luminescence, 48 h | Potency, µM (top dose mostly 46.2 µM), for the others: at the highest dose activity change, negative = growth inhibition, actives largely listed as inhibitors | 15% of 420,000 active | AID 686978, 2013; also: potency is read from the fitted curve at half-maximal effect; nearly all actives have a fitted effect of over 55% in size
#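 Chicken DT40 Tdp1-/- cells complemented with human TDP1, screened without camptothecin (DMSO vehicle only), 400 cells/well. Compounds pin-transferred, cells incubated at 37 °C for at least 48 hr. Growth read as ATP-dependent luminescence (CellTiter-Glo, 30 min at RT).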
# ELG1 repair inh – inhibitors of ELG1-dependent DNA repair in HEK293T cells | HEK293T ELG1-luciferase reporter, luminescence, 16 h; DNA damage induced by 5-fluorouridine | Potency, µM (doses to about 46.1 µM), for the others: at the top dose activity change, negative = inhibition, actives largely listed as inhibitors | 2.3% of 330,000 active; also: potency is read from the fitted curve at half-maximal effect; nearly all actives have a fitted effect of over 55% in size
#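 Luminescence from the luciferase reporter, measured 30 min after ONE-Glo reagent at room temperature, was the read-out. Beforehand, 2,000 cells per well were exposed for 16 hr at 37 °C to 5-fluorouridine together with compound or vehicle.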
# RORg inh – blocks mouse ROR gamma transcriptional activity; P51450; Drosophila S2 Gal4-RORgamma UAS-luciferase reporter, 20 h; Potency, µM (series often up to 53.6 µM), for the others: at the highest dose activity change, negative = inhibition, usual class: inhibitors; 5.4% of 310,000 active; AID 2551; also: potency is read from the fitted curve at half-maximal effect; nearly all actives have a fitted effect of over 60% in size
# Target sequence (P51450 whole entry, looked up, the tested form may be a part): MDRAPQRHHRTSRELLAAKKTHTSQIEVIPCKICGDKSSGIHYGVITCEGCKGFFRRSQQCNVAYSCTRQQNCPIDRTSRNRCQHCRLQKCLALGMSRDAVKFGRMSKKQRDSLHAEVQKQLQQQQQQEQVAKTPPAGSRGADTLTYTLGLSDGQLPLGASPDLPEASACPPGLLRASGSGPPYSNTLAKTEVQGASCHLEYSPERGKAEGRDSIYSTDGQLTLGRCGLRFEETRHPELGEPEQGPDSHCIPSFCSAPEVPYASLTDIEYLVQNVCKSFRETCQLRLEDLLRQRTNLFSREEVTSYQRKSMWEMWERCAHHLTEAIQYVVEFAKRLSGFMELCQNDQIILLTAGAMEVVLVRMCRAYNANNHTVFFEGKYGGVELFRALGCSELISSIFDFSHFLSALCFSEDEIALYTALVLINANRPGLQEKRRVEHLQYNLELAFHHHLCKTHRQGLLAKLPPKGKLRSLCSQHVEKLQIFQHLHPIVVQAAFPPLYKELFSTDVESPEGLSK
#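 Luciferase reporter read in Schneider cells carrying Gal4-RORγ (mouse) and UAS-Photinus luciferase; cells given compound 1 h before 700 uM copper sulfate induction, then incubated 20 h at ambient temperature.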
# TDP1 cell CPT – growth inhibition of DT40 Tdp1-/-;hTDP1 cells with camptothecin (screen for TDP1 inhibitors) | chicken DT40 Tdp1-/-;hTDP1 cells + 20 nM CPT, ATP luminescence, 48 h | Potency, µM (top dose mostly 46.2 µM), without a hit: at the highest dose activity change, negative = growth inhibition, actives largely listed as inhibitors | 12% of 420,000 active | AID 686979; also: potency is read from the fitted curve at half-maximal effect; nearly all actives have a fitted effect of over 55% in size
#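 Chicken DT40 Tdp1-/- cells complemented with human TDP1, 400 cells/well, exposed to compounds plus 20 nM camptothecin for at least 48 h at 37 C; viability read as ATP content by CellTiter-Glo luminescence.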
# Active calls of the source: *; ? = inconclusive; . = not tested or not shown. The list is not random: actives were taken first. Their share in the collection is about 21%. Unless noted, calls follow the shape of the dose curve; as a rule, active = well fitted curve in the direction sought with a large enough effect; inconclusive = small, poorly fitted or top-dose-only effect, or another doubt; inactive = no such curve, though single readings can be large; an effect the other way counts as inactive or inconclusive. % is scaled to controls: 0 for no effect and ±100 for the full control effect.
SMILES,Gal4-VP16 FLuc,IL1B secr inh,TDP1 cell noCPT,ELG1 repair inh,RORg inh,TDP1 cell CPT
COCC(C)Nc1ccc(S(=O)(=O)N2CCCC2)cc1[N+](=O)[O-] (stereo not drawn),-7.7%,-13.7,?,2.9%,6.3%,-6.0%
O=C(NCc1ccccc1)c1cccn1-c1nnc(N2CCCC2)s1,.,.,?,.,.,-21.1%
COc1ccc(CNC(=O)c2cc(=O)c3cc(C)c(C)cc3o2)cc1,-1.8%,19.8,-10.0%,-7.8%,0.2%,-0.3%
CC[C@@]1(C(=O)OC)N[C@H](CN(C)S(=O)(=O)c2ccc(F)cc2)[C@@H]2C(=O)N(C)C(=O)[C@@H]21,.,25.0,-9.3%,2.9%,.,-11.9%
COc1ccc(-c2csc3ncnc(Oc4cccc5ccc(C)nc45)c23)cc1,-1.9%,-9.0,?,?,?,16.4µM*
CCc1ccc(CN(C)C(=O)C2=CC=CN3CCS(=O)(=O)N=C23)cc1,.,-7.2,-17.8%,?,.,-14.9%
COc1ccc(-c2nc3cc(C)ccc3cc2CN(C(=O)c2cc(C)nn2C)C2CC2)cc1OC,.,.,20.6µM*,.,.,?
CCc1nc2c(OCc3ccc(F)cc3)cccn2c1N(C)C(=O)C(C)C,.,2.2,?,.,.,-24.8%
Cc1ccccc1NC(=S)NC(C)CCc1ccccc1 (stereo not drawn),3.55µM*,-5.8,20.6µM*,-15.5%,4.47µM*,?
Cc1cccc(-n2cnc(C(=O)NNC(=S)Nc3ccc(Cl)cc3)c2)n1,-33.6%,159.4,11.6µM*,?,?,7.31µM*
Cn1cc([C@]2(O)C(=O)Nc3c(F)cccc32)c2ccccc21,.,-0.6,-6.4%,.,.,-9.1%
CN(CCCNC(=O)CSc1cc(=O)n(C)c2ccc(Cl)cc12)Cc1ccccc1,6.1%,-54.5*,?,?,-34.6%,?
COc1ccc(C(=O)CCC(=O)Nc2cccc(C(C)=O)c2)cc1,.,.,-1.9%,.,.,20.4%
Cc1ccc(S(=O)(=O)N2CCCCC2CCNC(=O)C(=O)NCc2ccco2)cc1 (stereo not drawn),.,-17.1,7.31µM*,-1.6%,.,13µM*
O=c1c(-c2ccccc2)nc2cnc(N3CCNCC3)nc2n1C1CC1,-6.5%,.,?,.,-28.5%,?
COC(=O)c1ccc(C(=O)OC)c(NC(=O)CN(C)Cc2ccccc2)c1,-12.6%,7.6,16.4µM*,?,-1.1%,-29.8%
COc1ccc(-c2ccc3nncn3c2)cn1,.,18.6,0.5%,.,.,13.4%
CCCCOCCCNC(=O)C[C@@H]1C[C@@]2(C(=O)OC)CCCCC=C2N(Cc2ccco2)C1=O,.,4.4,16.4µM*,.,.,?
CCOC(=O)C(=CNc1ccc(N2CCOCC2)cc1)C(=O)OCC,9.4%,-0.8,16.4µM*,-14.8%,-2.1%,?
COC(=O)c1sccc1NC(=S)OC,3.1%,-2.7,-26.4%,-1.3%,13.6%,18.5%
COc1cc(-c2nnc(NC(=O)CCS(=O)(=O)c3ccc(F)cc3)o2)cc(OC)c1OC,.,5.6,18.4µM*,21.7%,.,?
O=C(NCC1CCCO1)C1CC(c2ccc(Cl)c(Cl)c2)=NO1 (stereo not drawn),26.4%,10.3,?,11.4%,36.7%,18.4µM*
O=S(=O)(NC1c2cccc3cccc(c23)C1N1CCN(CCO)CC1)c1ccccc1 (stereo not drawn),-3.2%,-8.0,14.6µM*,?,-24.7%,?
Cc1c(C#N)sc(C(N)=O)c1C,9.3%,3.6,-0.4%,-3.6%,-5.5%,6.8%
CCC(C)C(=O)Nc1nccs1 (stereo not drawn),17.8µM*,14.7,13.1%,?,5.62µM*,-3.5%
SMILES,Gal4-VP16 FLuc,IL1B secr inh,TDP1 cell noCPT,ELG1 repair inh,RORg inh,TDP1 cell CPT
CN(C)c1ncc2ncc(=O)n(Cc3ccc(F)cc3)c2n1,-20.8%,.,20.6µM*,.,5.4%,10.3µM*
O=C(O)c1ccccc1NS(=O)(=O)c1ccc2ccccc2c1,-7.0%,29.8,-7.0%,?,-21.2%,1.3%
Cc1nc2scc(-c3ccc(Cl)cc3)c2c(=O)n1N,7.4%,0.0,?,-7.6%,28.7%,-28.3%
CCOC(=O)Cn1nnnc1CN(Cc1cccs1)Cc1cc2cc(C)ccc2[nH]c1=O,6.4%,5.5,?,?,8.0%,?
O=S1(=O)N[C@@H](Cc2ccccc2)COc2ccc(Cl)cc21,.,20.9,?,.,.,?
C=CCOn1c(=O)c(-c2cccs2)[n+]([O-])c2ccccc21,0.2%,-3.4,?,4.2%,26.7%,23.1µM*
CCOC(=O)[C@H]1[C@H]2COc3ccc(C)cc3[C@@H]2N2C(=O)c3ccc(Cl)cc3NC(=O)[C@@]12C,.,-2.2,?,16.1%,.,?
CC(C)(C)c1ccc(C(=O)N2CCC(c3noc(-c4ccc(S(=O)(=O)N5CCCC5)cc4)n3)CC2)cc1,.,.,18.4µM*,.,.,20.6µM*
COc1cccc(NC(=O)Nc2cccn(Cc3ccccc3)c2=O)c1,-1.6%,?,?,-23.8%,?,?
Cc1ccc(N2CCN(c3nc4ccc(C)cc4n4nnnc34)CC2)c(C)c1,.,.,?,.,.,-26.6%
COc1ccc(NC(=O)c2cc(-c3ccc(C)o3)nc3ccccc23)c(OC)c1,.,-18.9,11.6µM*,.,.,?
COc1cccc(-c2cncnc2NCCc2c[nH]c3ccc(OC)cc23)c1,?,.,20.6µM*,.,-13.1%,23.1µM*
CC(Oc1ccc(Cl)cc1)C(=O)Nc1nccs1 (stereo not drawn),-14.7%,-11.5,?,6.7%,14.1µM*,3.6%

# Source: PubChem (National Center for Advancing Translational Sciences (NCATS))
